# Hit rate of the full screen: of about 360,000 compounds, about 2,100 (0.58%) were called active. Shown is part of a subset that was picked to be rich in actives. A number with no mark means an inactive call. Rule as the data show it: active = inhibition above about 36%; inactive = the rest.
# Biological target: NEDD8-conjugating enzyme Ubc12 (Homo sapiens) + NEDD8-activating enzyme E1 regulatory subunit (Homo sapiens) (UniProt P61081+Q13564)
# Experiment: NEDD8 transfer onto cullin, blockade – biochemical, TR-FRET, uHTS, NAE and Ubc12, primary screen (AID 651699)
# Conditions: TR-FRET cullin neddylation, at 25 µM, active compounds read high
# Sequence of NEDD8-conjugating enzyme Ubc12 (Homo sapiens) + NEDD8-activating enzyme E1 regulatory subunit (Homo sapiens) (P61081 whole entry, looked up): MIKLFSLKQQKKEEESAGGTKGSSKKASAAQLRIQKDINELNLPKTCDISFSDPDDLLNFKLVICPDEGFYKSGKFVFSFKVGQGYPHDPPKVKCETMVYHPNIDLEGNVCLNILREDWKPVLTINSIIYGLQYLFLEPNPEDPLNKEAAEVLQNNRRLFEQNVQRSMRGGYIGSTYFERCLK
# Sequence of NEDD8-conjugating enzyme Ubc12 (Homo sapiens) + NEDD8-activating enzyme E1 regulatory subunit (Homo sapiens) (Q13564 whole entry, looked up): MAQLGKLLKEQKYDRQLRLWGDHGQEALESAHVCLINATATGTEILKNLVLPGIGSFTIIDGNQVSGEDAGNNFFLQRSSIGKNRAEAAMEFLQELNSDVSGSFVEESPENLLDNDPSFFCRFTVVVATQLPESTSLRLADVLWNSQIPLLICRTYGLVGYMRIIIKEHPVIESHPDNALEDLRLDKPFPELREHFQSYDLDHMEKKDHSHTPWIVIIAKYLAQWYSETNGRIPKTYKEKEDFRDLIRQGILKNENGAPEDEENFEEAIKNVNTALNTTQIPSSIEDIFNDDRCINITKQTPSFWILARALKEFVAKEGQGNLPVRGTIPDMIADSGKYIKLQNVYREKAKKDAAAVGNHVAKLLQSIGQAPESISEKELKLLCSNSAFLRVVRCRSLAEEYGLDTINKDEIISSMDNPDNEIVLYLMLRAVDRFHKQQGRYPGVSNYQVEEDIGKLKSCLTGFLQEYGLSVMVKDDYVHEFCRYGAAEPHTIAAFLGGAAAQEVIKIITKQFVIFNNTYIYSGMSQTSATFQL
row,SMILES,inhibition
1,O=C(O)c1ccc2c(=O)n3c(nc2c1)/C(=C/c1ccc(OC(F)F)cc1OC(F)F)CC3,41% (active)
2,CCCCNS(=O)(=O)c1ccc(S(=O)(=O)n2cnc3ccccc32)cc1,-2.84%
3,COc1ccc2nc(C)cc(Nc3cccc(C(=O)O)c3)c2c1,-12.3%
4,Cc1ccc(NN=Nc2nc3c([nH]2)c(=O)n(C)c(=O)n3C)cc1,1.85%
5,Cc1cc(C)c(C=NNc2nc3c([nH]2)c(=O)n(C)c(=O)n3C)c(C)c1,39.2% (active)
6,Oc1cccc(C2c3[nH]c4ccccc4c3CCN2Cc2cnn(-c3ccccc3)c2)c1 (centres undefined),25.4%
7,CCOC(=O)c1cc(C)sc1NC(=O)C1CCC1,-7.86%
8,O=C(OCCOCn1cc(Br)c(=O)[nH]c1=O)c1ccccc1,1.74%
9,CCN(CC)CCCN1C(=O)C(=O)/C(=C(/O)c2c(C)nc3ccccn23)C1c1ccc(C)o1 (centres undefined),-7.73%
10,OCC[C@H]1C[C@H](O)[C@@H](O)[C@]2(Cc3ccccc3CO2)O1,-28.9%
11,COC(=O)C1(O)CC(C(C)C)=NN1C(=O)c1ccc(Cl)cc1 (centres undefined),10.8%
12,O=C(CCc1nnc(Cc2ccc3c(c2)OCO3)o1)NCCc1ccccc1Cl,-1.6%
13,CCCCNc1nc2ccccc2nc1NS(=O)(=O)c1cccs1,19.1%
14,CC1(C(=O)NS(=O)(=O)c2ccc(C#N)cc2)CCN1C(=O)CC1CCCC1 (centres undefined),-3.86%
15,O=C1NC(c2ccncc2)Nc2sc3c(c21)CCCC3 (centres undefined),44.1% (active)
16,COc1cc2ccccc2cc1C(=O)Nc1ccncc1,42.2% (active)
17,CCN(c1ccccc1)S(=O)(=O)c1ccc(OCC(=O)N2CCCC2)cc1,-24.7%
18,CCOc1ccc(NC(=O)c2ccc(CSc3nnnn3C)cc2)cc1,1.1%
19,CCCCC(=O)N(C)c1c(CC)nc2c(OCc3ccc(Cl)cc3Cl)cccn12,8.51%
20,CC(=O)Oc1c(C(=O)c2nnc(C)o2)c(=O)n(Cc2ccccc2)c2ccccc12,40% (active)

row,SMILES,inhibition
1,CCOC(=O)C1=C(N)N2C(=O)C(C)SC2=C(C(=O)OCC)C1c1cc(OC)c(OC)c(OC)c1 (centres undefined),-1.53%
2,CCNC(=O)CN(c1ccc(C)cc1)S(=O)(=O)c1ccc(SC)cc1,-3.17%
3,COc1ccc(C(=O)NC(C)c2nccs2)cc1OC1CCN(C(C)C)CC1 (centres undefined),-0.68%
4,COC(=O)C1=CN(Cc2ccc(OC)cc2)C=C(C(=O)OC)C1c1ccc(O)c(OC)c1,40.7% (active)
5,CC(OC(=O)c1cc2ccccc2o1)C(=O)Nc1ccc(N2CCOCC2)cc1 (centres undefined),2.93%
6,O=S(=O)(c1cccc(Cn2nnc(-c3ccc(F)cc3)n2)c1)N1CCOCC1,-1.01%
7,O=C1OC(Cc2ccccc2)C(c2ccccc2)C1=O (centres undefined),-10.9%
8,COc1ccc(C(=O)COC(=O)c2c(C)noc2C)cc1Cl,-4.13%
9,N#Cc1ccc(/C=C2\CCn3c2nc2cc(C(=O)O)ccc2c3=O)cc1,63.7% (active)
10,CCOC(=O)c1cnc2nc(SCc3ccccc3Cl)[nH]n2c1=O,36.4% (active)
11,CCOc1cc(/C=N/NC(=O)c2cccc(S(=O)(=O)N3CCOCC3)c2)ccc1OCC(=O)N(C)C,6.83%
12,COc1cc(/C(=C/c2ccccc2)c2ccccc2)c2c(c1)oc1ccccc12,49.4% (active)
13,CC(=O)NC1CCN(CC(=O)Nc2nccs2)CC1,-3.21%
14,COCCn1c(C)cc(C(=O)COC(=O)/C=C/c2cccc(OC)c2)c1C,12.7%
15,CC(C)OC(=O)c1ccc(COc2ccc3ccc(=O)oc3c2)o1,32.9%
16,CCOC(=O)CSc1nc2c(c(=O)n(Cc3ccccc3Cl)c(=O)n2C)n1C,-3.76%
17,O=S(=O)(NCCCN1CCOCC1)c1ccc(F)c(Cl)c1,-7.79%
18,Cc1noc(C)c1COc1ccc2ccc(=O)oc2c1,42.9% (active)
19,CCOC(=O)C1CCCN(C(=O)C2CCN(S(=O)(=O)c3ccc(Cl)c(C(F)(F)F)c3)CC2)C1 (centres undefined),-19.5%
20,CC1(C)S[C@@H]2[C@H](NC(=O)COc3ccccc3)C(=O)N2C1C(=O)OCc1ccccc1 (some centres undefined),3.84%

row,SMILES,inhibition
1,O=c1cc(CO)oc(C(Nc2cccc(C(F)(F)F)c2)c2ccccn2)c1O (centres undefined),0.9%
2,O=C(Nc1ccc(Cl)cc1)C1Cc2c(-c3ccc4c(c3)OCO4)ccnc2O1 (centres undefined),25.3%
3,COc1cccc(/C=N/NC(=O)C(=O)N2CCCC2)c1,-14.6%
4,Cc1noc(C)c1C(=O)OCC(=O)N1CCN(S(=O)(=O)c2ccc3ccccc3c2)CC1,-4.19%
5,Oc1ccc(-c2[nH]ncc2-c2nc3ccccc3s2)c(O)c1,-10.2%
6,CNC(=O)c1csc(Cc2c(Cl)sc3ccc(Cl)cc23)n1,-6.49%
7,CCN(/N=C/c1ccc(N(C)C)cc1)c1nc2ccccc2[nH]1,47.9% (active)
8,O=S(=O)(NC1CC2CCC1C2)c1ccc(Cl)cc1 (centres undefined),-2.94%
9,COc1ccc(-c2c(C#Cc3ccsc3)c3cc(-c4ccc(CN5CCOCC5)cc4)ccc3n2C)cc1,22.8%
10,Cc1ccc(NC(=O)CN(C)C(=O)COC(=O)c2nccnc2N)cc1,57.4% (active)
11,CC(C)CN(C(=O)COC(=O)c1ccc2ccccc2c1)c1c(N)n(Cc2ccccc2)c(=O)[nH]c1=O,3.53%
12,C1=C(N2CCOCC2)/C(=C/c2nc3ccccc3[nH]2)CC1,43% (active)
13,CCOC(=O)c1cnc(SCC(=O)Nc2cccc(OC)c2)nc1N,-0.72%
14,CC(=O)c1c(Nc2ccccc2)sc(C(=O)c2ccccc2)c1C,5.82%
15,N#Cc1ccccc1CN1C(=O)S/C(=C/c2cccn2-c2cccc(C(=O)O)c2)C1=O,-29.6%
16,O=C(N/N=C/c1ccsc1)c1cc(O)cc(O)c1,-1.8%
17,Cc1ccc(C2=NN(C(=O)COc3ncnc4ccccc34)C(c3ccco3)C2)cc1 (centres undefined),-119%
18,C=CCCC(=O)Nc1nc(C)c(-c2csc(Nc3ccc(Cl)cc3)n2)s1,-8.67%
19,CCN1C(=O)/C(=C\N2CCOCC2)SC1=S,-15.3%
